Measurements published in PubChem BioAssay.
Active and inactive are the calls of the source. Unless noted, the rule behind the calls is not given here.

Experiments:
[1] = compound effects on lung adenocarcinoma cell viability – A549, calcein-AM fluorescence, 48 h, basal, profiling panel (AID 1162); details: higher = more signal; note: test concentration not given here
[2] = compound effects on differentiated 3T3-L1 adipocyte viability – cell-based, 3T3-L1 adipocytes, calcein-AM fluorescence, 48 h, basal, profiling panel (AID 1163); details: 3T3-L1 adipocytes viability, higher = more signal; note: test concentration not given here
[3] = compound effects on hepatocellular carcinoma cell viability – HepG2, calcein-AM fluorescence, 48 h, basal, profiling panel (AID 1164); details: higher = more signal; note: test concentration not given here
[4] = compound effects on multiple myeloma cell viability – MM1S, calcein-AM fluorescence, 48 h, basal, profiling panel (AID 1165); details: higher = more signal;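 note: viability of MM1S multiple myeloma cells under basal unstimulated conditions; test concentration not given here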
[5] = calcein-AM signal in unstimulated myeloma cells – cell-based, calcein-AM fluorescence, 48 h, PK04 Diversity Set, profiling panel (AID 1166); details: RPMI8226 myeloma viability, higher = more signal;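 note: cells grown under basal conditions without added stimulus; test concentration not given here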
[6] = JC-1 mitochondrial signal, unstimulated HepG2 cells – cell-based, JC-1 fluorescence, 24 h, 100 nL compound, profiling panel (AID 1167); details: HepG2 mitochondrial potential, higher = more signal; note: test concentration not given here
[7] = JC-1 mitochondrial signal, unstimulated adipocytes – cell-based, JC-1 fluorescence, 3T3-L1 adipocytes, 24 h, 100 nL compound, profiling panel (AID 1168); details: JC-1 mitochondrial fluorescence, higher = more signal, called active from +8 up or from −8 down; note: test concentration not given here
[8] = JC-1 mitochondrial signal, unstimulated myeloma cells – cell-based, JC-1 fluorescence, RPMI8226, 24 h, 100 nL compound, profiling panel (AID 1169); details: JC-1 mitochondrial potential fluorescence, higher = more signal; note: test concentration not given here
[9] = JC-1 mitochondrial signal, unstimulated MM1S myeloma – cell-based, JC-1 fluorescence, 24 h, 100 nL compound, profiling panel (AID 1170); details: MM1S mitochondrial potential, higher = more signal; note: test concentration not given here
[10] = resazurin metabolic signal in A549 cells – cell-based, resazurin fluorescence, 24 h, PK04 Diversity Set, profiling panel (AID 1171); details: A549 viability, higher = more signal, called active from +8 up or from −8 down; note: test concentration not given here
[11] = resazurin metabolic signal in HepG2 cells – cell-based, resazurin fluorescence, 24 h, PK04 Diversity Set, profiling panel (AID 1172); details: HepG2 viability, higher = more signal; note: test concentration not given here
[12] = budding yeast growth changes without added modifier – OD600, strain BY4716, 24 h, basal condition, primary screen (AID 1173); details: S. cerevisiae BY4716 growth, OD600, 24 h; higher = more signal, called active from +8 up or from −8 down
[13] = viability profiling in MM1S myeloma cells – cell-based, resazurin fluorescence, basal, 24 h, PK04 Diversity Set, profiling panel (AID 1174); details: higher = more signal, called active from +8 up or from −8 down; note: test concentration not given here
[14] = target: Dihydroorotate dehydrogenase (quinone), mitochondrial (Plasmodium falciparum (isolate 3D7)) (UniProt Q08210); assay: inhibition of P. falciparum DHODH – biochemical, C-terminal His tag, absorbance 600 nm, primary screen (AID 1175); details: PfDHODH enzyme, DCIP absorbance 600 nm; higher = more signal, called active from +8 up or from −8 down;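 note: recombinant parasite enzyme with a five histidine tag at its C terminus; test concentration not given here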
Sequence of Dihydroorotate dehydrogenase (quinone), mitochondrial (Plasmodium falciparum (isolate 3D7)) (Q08210 whole entry, looked up): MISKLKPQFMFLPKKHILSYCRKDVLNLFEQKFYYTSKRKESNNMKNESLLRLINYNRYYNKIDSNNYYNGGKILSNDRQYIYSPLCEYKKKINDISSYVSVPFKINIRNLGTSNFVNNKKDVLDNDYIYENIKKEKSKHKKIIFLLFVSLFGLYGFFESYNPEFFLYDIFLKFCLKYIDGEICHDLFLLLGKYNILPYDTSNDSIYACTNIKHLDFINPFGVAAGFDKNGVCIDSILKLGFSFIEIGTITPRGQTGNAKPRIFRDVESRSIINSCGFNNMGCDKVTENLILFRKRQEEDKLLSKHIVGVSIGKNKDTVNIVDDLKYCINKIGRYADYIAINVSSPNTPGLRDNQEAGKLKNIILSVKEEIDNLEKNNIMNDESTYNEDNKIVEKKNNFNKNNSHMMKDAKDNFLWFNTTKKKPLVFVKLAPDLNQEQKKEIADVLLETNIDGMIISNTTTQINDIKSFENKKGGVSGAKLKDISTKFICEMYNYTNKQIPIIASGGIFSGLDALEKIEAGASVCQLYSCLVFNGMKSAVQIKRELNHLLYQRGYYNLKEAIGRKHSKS

[15] = inhibition of PAO1 biofilm formation – strain PAO1, LB-PBS medium, absorbance 600 nm, primary screen (AID 1176); note: test concentration not given here; details: P. aeruginosa PAO1 growth/biofilm, A600, 12 h; higher = more signal
[16] = growth modulation of vineyard yeast isolate – strain RM11-1a, OD600, basal, 24 h, primary screen (AID 1177);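 note: cultures grown under basal conditions with no added stressor; test concentration not given here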; details: S. cerevisiae RM11-1a growth, OD600, 24 h; higher = more signal, called active from +8 up or from −8 down
[17] = growth of efflux-deficient E. coli DRC39 – strain DRC39, OD650, 24 h, E. coli filamentation inducers, primary screen (AID 1178);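 note: growth measured as culture turbidity by optical density at 650 nm; test concentration not given here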; details: E. coli DRC39 acrAB, higher = more signal, called active from +8 up or from −8 down
[18] = growth of efflux-deficient E. coli DRC39 – strain DRC39, OD650, 48 h, E. coli filamentation inducers, primary screen (AID 1179);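 note: screen aims at cell division blockers that make cells filament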; details: E. coli DRC39 delta-acrAB growth, higher = more signal, called active from +8 up or from −8 down
[19] = viability profiling in RPMI8226 myeloma cells – cell-based, resazurin fluorescence, basal, 24 h, PK04 Diversity Set, profiling panel (AID 1180); details: higher = more signal;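 note: RPMI8826 multiple myeloma cell line at 5000 cells per well; test concentration not given here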
[20] = target: E3 ubiquitin-protein ligase XIAP (Homo sapiens) (UniProt P98170); assay: small molecules binding XIAP protein – biophysical, small-molecule microarray, fluorescence 635 nm, primary screen (AID 1181); details: higher = more signal;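 note: score merges 667 nm emission and signal to noise over triplicate slides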
Sequence of E3 ubiquitin-protein ligase XIAP (Homo sapiens) (P98170 whole entry, looked up): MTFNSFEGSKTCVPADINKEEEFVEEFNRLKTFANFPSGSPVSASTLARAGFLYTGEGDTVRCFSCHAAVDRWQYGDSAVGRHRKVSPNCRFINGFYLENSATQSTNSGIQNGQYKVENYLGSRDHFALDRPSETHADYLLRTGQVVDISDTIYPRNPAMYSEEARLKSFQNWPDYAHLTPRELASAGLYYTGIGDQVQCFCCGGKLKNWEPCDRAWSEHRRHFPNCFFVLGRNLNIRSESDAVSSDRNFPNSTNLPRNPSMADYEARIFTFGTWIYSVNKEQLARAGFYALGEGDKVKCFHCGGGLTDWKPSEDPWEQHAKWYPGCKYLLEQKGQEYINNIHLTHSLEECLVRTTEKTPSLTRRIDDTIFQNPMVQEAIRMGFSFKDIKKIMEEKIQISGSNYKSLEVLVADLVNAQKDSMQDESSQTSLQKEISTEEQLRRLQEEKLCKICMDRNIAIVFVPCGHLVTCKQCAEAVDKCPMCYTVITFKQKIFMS

Compound	z-score [1]	z-score [2]	z-score [3]	z-score [4]	z-score [5]	z-score [6]	z-score [7]	z-score [8]	z-score [9]	z-score [10]	z-score [11]	z-score [12]	z-score [13]	composite z-score [14]	z-score [15]	z-score [16]	z-score [17]	z-score [18]	z-score [19]	composite z-score [20]
COCCn1c(C(=O)N2CCCC2)cc2c1C[C@H]1CN(C(=O)c3ccccc3)[C@@](Cc3ccc(OC)cc3)(C(=O)OC)[C@@H]21	0.476	0.238	1.35	0.776	0.426	2.71	0.0944 (inactive)	0.00347	-0.828	-0.253 (inactive)	-0.818	-0.35 (inactive)	-0.716 (inactive)	-1.79 (inactive)	0.576 (inactive)	-0.944 (inactive)	-0.0628 (inactive)	0.763 (inactive)	-0.939	0.232
O=C1OCCC=C[C@H]2OC34C=CCN(CCN5CCOCC5)C(=O)[C@H]3N(CCO)C(=O)[C@@H]4C12 (stereo not given in full)	-0.53	-0.246	-0.209	0.471	-0.253	-0.659	-0.293 (inactive)	-0.578	-0.47	-0.948 (inactive)	-0.0535	-0.663 (inactive)	-1.45 (inactive)	-1.85 (inactive)	0.0962 (inactive)	-0.249 (inactive)	-1.14 (inactive)	-0.99 (inactive)	-0.6	0.0264
NC(=O)[C@]1(Cc2ccccc2)N=C(c2ccc(OCCCO)cc2)O[C@@H]1c1ccccc1	-0.399	0.879	-0.603	-0.598	-1.94	-1.43	-0.517 (inactive)	-0.775	1.18	-0.784 (inactive)	-0.3	-1.06 (inactive)	-1.02 (inactive)	0.417 (inactive)	0.246 (inactive)	0.569 (inactive)	0.0671 (inactive)	-1.24 (inactive)	-0.189	0.16
CN1C(=O)C2C(C1=O)C1C=C(c3ccc(CO)cc3)C2C(C2CC2)N1Cc1cc2c(cc1Br)OCO2 (stereo not given)	0.302	0.575	1.81	-0.387	-1.75	3.74	0.673 (inactive)	-0.73	-0.565	-1.84 (inactive)	-0.698	-2.01 (inactive)	-1.31 (inactive)	-2.33 (inactive)	0.0061 (inactive)	-0.889 (inactive)	0.101 (inactive)	-0.0102 (inactive)	-1.47	0.111
O=C1[C@H]2C=C(Br)[C@H](C[C@@H]2OCCOCCO)[C@@]12CO2	-0.43	-0.577	-0.96	-0.368	-0.674	-1.33	-0.454 (inactive)	0.406	-0.137	-0.274 (inactive)	-0.0029	1.2 (inactive)	-0.478 (inactive)	0.857 (inactive)	0.379 (inactive)	1.4 (inactive)	-0.308 (inactive)	-1.05 (inactive)	-0.608	-0.201
CC(C)[C@H]1COC(=O)N1C(=O)[C@H]1[C@@H](c2ccccc2)N(c2ccccc2)O[C@@H]1C	0.198	0.343	0.612	-0.357	0.133	0.941	0.997 (inactive)	-0.361	-1.46	1.72 (inactive)	0.701	-1.42 (inactive)	0.517 (inactive)	-0.656 (inactive)	0.0694 (inactive)	1.46 (inactive)	0.166 (inactive)	0.703 (inactive)	1.41	0.0785
CCOC(=O)C1=CC[C@@H](c2cccc(Cl)c2)N(S(=O)(=O)c2ccc(C)cc2)[C@H]1c1ccc(C#N)cc1	0.384	-1.03	-0.474	-0.692	-0.704	1.38	0.0503 (inactive)	-0.62	-1.29	1.27 (inactive)	0.697	2.09 (inactive)	-0.39 (inactive)	0.21 (inactive)	1.68 (inactive)	0.834 (inactive)	-0.905 (inactive)	-0.314 (inactive)	-1.42	-0.38
CN1C(=O)C2C=CC(C(O)C(C)(C)C)N(Nc3ccccc3)C2C1=O (stereo not given)	-0.398	-1.31	0.19	0.235	-1.08	-1.16	-0.398 (inactive)	-0.476	-0.178	-0.463 (inactive)	-0.376	0.66 (inactive)	-0.281 (inactive)	-0.702 (inactive)	0.695 (inactive)	0.0609 (inactive)	-0.568 (inactive)	0.108 (inactive)	-0.444	0.621
O=C1O[C@H](c2ccccc2)[C@H](c2ccccc2)N2[C@H]1[C@@H](C(=O)Nc1nc3ccccc3s1)[C@]1(C(=O)Nc3ccc(C#CC4=CCCCC4)cc31)[C@H]2c1ccc(OCCO)cc1	-0.641	1.07	-0.819	-1.69	-1.7	-3.34	0.256 (inactive)	-1.07	-1.8	0.18 (inactive)	0.281	1.63 (inactive)	-0.543 (inactive)	-3.03 (inactive)	3.01 (inactive)	1.46 (inactive)	-0.154 (inactive)	-0.686 (inactive)	-0.496	-0.24
